# Results reported in a collection of fitness landscapes (doi:10.1126/science.1257360).
# The full ranking holds about 140,000 sequences; the median of “enrichment ratio after two sorts for PhoP signalling” is about 0, and the highest 2% start at about 11. This excerpt belongs to a sample that is enriched for the highest values.
# B1: PhoQ; a variant is named by its letters at X, in order, P23837 (parent)
# chain: MKKLLRLFFPLSLRVRFLLATAAVVLVLSLAYGMVALIGYSVSFDKTTFRLLRGESNLFYTLAKWENNKLHVELPENIDKQSPTMTLIYDENGQLLWAQRDVPWLMKMIQPDWLKSNGFHEIEADVNDTSLLLSGDHSIQQQLQEVREDDDDAEMTHSVAVNVYPATSRMPKLTIVVVDTIPVELKSSYMVWSWFIYVLSANLLLVIPLLWVAAWWSLRPIEALAKEVRELEEHNRELLNPATTRELTSLVRNLNRLLKSERERYDKYRTTLTDLTHSLKTPLXXLQXXLRSLRSEKMSVSDAEPVMLEQISRISQQIGYYLHRASMRGGTLLSRELHPVAPLLDNLTSALNKVYQRKGVNISLDISPEISFVGEQNDFVEVMGNVLDNACKYCLEFVEISARQTDEHLYIVVEDDGPGIPLSKREVIFDRGQRVDTLRPGQGVGLAVAREITEQYEGKIVAGESMLGGARMEVIFGRQHSAPKDE
# Variants of: B1
# Assay: enrichment ratio after two sorts for PhoP signalling (ratio (wild type AVST 3.29)); higher = more functional
# Settings: with PhoP (E. coli)
row,Variant,enrichment ratio
1,AQDN,≤ 0.25
2,PECQ,≤ 0.25
3,IETV,≤ 0.25
4,GVSF,11.8
5,GNSF,1.14
6,GVGF,12
7,GYGF,≤ 0.25
8,GVHF,≤ 0.25
9,GGGF,≤ 0.25
10,DDND,≤ 0.25
11,QPHR,≤ 0.25
12,FDYT,≤ 0.25
13,YIRR,≤ 0.25
14,KSWA,≤ 0.25
15,THHV,≤ 0.25
16,KSCH,≤ 0.25
17,FSCH,0.442
18,MMWA,≤ 0.25
19,TSCH,15.8
20,TSWA,15.4
21,MMNF,≤ 0.25
22,KSNF,≤ 0.25
23,TSNF,16.1
24,KSHV,≤ 0.25
25,TSHV,13.7
26,QSCS,≤ 0.25

row,Variant,enrichment ratio
1,SYVA,≤ 0.25
2,GMCC,≤ 0.25
3,FQGH,≤ 0.25
4,NRAM,≤ 0.25
5,KRFS,≤ 0.25
6,CNWS,≤ 0.25
7,RPDF,≤ 0.25
8,KFLF,≤ 0.25
9,SCDN,≤ 0.25
10,PMCH,≤ 0.25
11,MMTA,≤ 0.25
12,WSEI,≤ 0.25
13,TSHF,13.4
14,WITI,≤ 0.25
15,TSTA,14.2
16,TSHE,5.88
17,TSTI,22
18,TSEI,15.3
19,KSEI,≤ 0.25
20,MMTI,≤ 0.25
21,LCTA,≤ 0.25
22,KSHF,≤ 0.25
23,LGWN,≤ 0.25
24,TWGR,≤ 0.25
25,FHQM,≤ 0.25
26,TARV,≤ 0.25

row,Variant,enrichment ratio
1,QSIY,≤ 0.25
2,THHQ,≤ 0.25
3,TSHQ,11.8
4,KSHQ,≤ 0.25
5,DFQV,≤ 0.25
6,WHCG,≤ 0.25
7,AQTK,≤ 0.25
8,AQLT,8.16
9,AQLA,19
10,AQCN,4.1
11,AQLN,31.6
12,AQNL,≤ 0.25
13,AQLS,10.2
14,AQTC,9.55
15,AQTS,12.8
16,FEWS,≤ 0.25
17,RCQR,≤ 0.25
18,FLMM,1.72
19,YNDD,≤ 0.25
20,IFQD,≤ 0.25
21,AKFS,≤ 0.25
22,HACH,≤ 0.25
23,TMMH,5.83
24,TMPE,≤ 0.25
25,NNCV,≤ 0.25
26,TMCE,21.2

row,Variant,enrichment ratio
1,KMCG,≤ 0.25
2,TMCG,15
3,TMCV,13.2
4,TMIE,≤ 0.25
5,DMCV,≤ 0.25
6,TMCH,15.9
7,EMCG,≤ 0.25
8,NTFT,≤ 0.25
9,DACN,≤ 0.25
10,YKFT,≤ 0.25
11,VRAW,≤ 0.25
12,EVCN,≤ 0.25
13,PEAM,≤ 0.25
14,EYVE,≤ 0.25
15,HGYS,≤ 0.25
16,QTTN,≤ 0.25
17,SFNA,≤ 0.25
18,MWTS,≤ 0.25
19,PLKT,≤ 0.25
20,RNTM,≤ 0.25
21,WPSM,≤ 0.25
22,TMKE,13.6
23,THGE,≤ 0.25
24,MMSE,≤ 0.25
25,TMCS,16.8
26,TMPA,≤ 0.25

row,Variant,enrichment ratio
1,NHGE,≤ 0.25
2,TMNE,≤ 0.25
3,TMGE,14.8
4,DMSE,≤ 0.25
5,TMSE,15.9
6,TMWI,≤ 0.25
7,NMKE,≤ 0.25
8,DFCK,≤ 0.25
9,IFAG,≤ 0.25
10,ECNL,≤ 0.25
11,KFQG,≤ 0.25
12,GWTL,≤ 0.25
13,DYTL,≤ 0.25
14,YESY,≤ 0.25
15,RHIC,0.278
16,ATKV,≤ 0.25
17,IHFF,≤ 0.25
18,YYCV,≤ 0.25
19,TMCT,19.5
20,DMCT,≤ 0.25
21,TMCA,8.5
22,NMCT,≤ 0.25
23,TMCI,12.4
24,TMCK,3.91
25,YSWE,≤ 0.25
26,AFNE,≤ 0.25

row,Variant,enrichment ratio
1,WHNP,≤ 0.25
2,SPAG,≤ 0.25
3,KYAG,≤ 0.25
4,SQAG,25.9
5,SAAG,14.1
6,SEAG,12.1
7,STAG,9.55
8,DPAG,≤ 0.25
9,SFAG,0.768
10,SAVG,0.763
11,RRVI,≤ 0.25
12,FDPS,≤ 0.25
13,DHTW,≤ 0.25
14,SYEG,≤ 0.25
15,SYMG,12.5
16,SQMG,20.8
17,KYIG,≤ 0.25
18,STMG,9.85
19,SDIG,≤ 0.25
20,SYIG,11.3
21,SYHG,≤ 0.25
22,DPMG,≤ 0.25
23,WYLE,≤ 0.25
